Earlier results on 15 compounds are cited in PubChem BioAssay AID977611.

Broadly, the Kd is the free concentration of one partner at which half of the binding sites on the other are occupied at equilibrium, for simple one-to-one binding.

The campaign covered roughly 3,900 compounds. About 3,900 (100%) were called active. Cut-off not given; nearly all actives show Kd up to about 4200 µM. The set was probably picked from earlier hits. This is one part of the list. Where a SMILES comes first, the peptide text is derived from it. Non-standard residues stand in square brackets, D forms with d. Square brackets hold non-standard residues; d marks the D form. Residues, ends and D or L forms follow the SMILES beside them. Peptide text beside a SMILES is read from it. Orn(CH(NH2)2) = NC(N)NCCC[C@H](N)C(=O)O

The data set is described as follows: PubChem AID 977611. The settings on record: PDB protein-ligand complexes, literature Kd.

Take H-SEAAASTAVVIA-OH: the Kd (protein: human antithrombin, PDB entry 1br8) is 18 µM (active).

On to `CC[C@H](C)[C@H](NC(=O)[C@H](CC(C)C)NC(=O)[C@H](CCCCN)NC(=O)[C@H](CCC(N)=O)NC(=O)[C@@H](N)CCC(=O)O)C(=O)N[C@@H](CO)C(=O)N[C@@H](CCC(=O)O)C(=O)N[C@@H](CCC(=O)O)C(=O)N[C@@H](CC(=O)O)C(=O)N[C@@H](CC(C)C)C(=O)N[C@@H](CC(N)=O)C(=O)O` (H-EQKLISEEDLN-OH), for which the dissociation constant (Kd) (protein: Monoclonal anti-c-myc antibody 9E10, PDB entry 2or9) was 0.5 µM (active).

Take `CC[C@H](C)[C@H](NC(=O)[C@H](CCC(=O)O)NC(=O)[C@H](C)NC(=O)[C@H](CCC(N)=O)NC(=O)[C@H](CO)NC(=O)[C@H](CC(C)C)NC(=O)[C@@H](NC(=O)[C@@H](N)CO)[C@@H](C)CC)C(=O)N[C@@H](CC(=O)O)C(=O)N[C@@H](C)C(=O)N[C@@H](CC(C)C)C(=O)N[C@@H](CC(C)C)C(=O)N[C@@H](CC(N)=O)C(=O)O` (H-SILSQAEIDALLN-OH): for the setting “protein: double mutant Chemotaxis protein cheYD13K Y106W, PDB entry 1u8t”, the Kd was 55 µM (active).

As for `Cn1c(CNc2ccc(C(=N)N)cc2)nc2cc(C(=O)N(CCC(=O)O)c3ccccn3)ccc21`, the Kd (protein: humanized anti dabigatran Fab, PDB entry 4jn2) is 2.1e-06 µM (active).

Consider `CCC1=CNN2C(NCc3ccc[n+]([O-])c3)CC(N3CCCC[C@H]3CCO)NC12` (stereo partly specified), for which the Kd (protein: Bromodomain testis-specific protein, PDB entry 4kcx) is 37 µM (active).

Take `CCCCCCCC(=O)O[C@@H]1[C@@H](OC(=O)[C@@H](C)CC)[C@@H](C)[C@H]2[C@H]1[C@@](C)(OC(C)=O)C[C@H](O[C@@H](O)CCC)[C@@]1(O[C@H](O)CCC)[C@H]2O[C@@H](O)[C@@]1(C)O`: under “protein: SERCA1a, PDB entry 4j2t”, the Kd is 0.011 µM (active).

As for `CC(C)C[C@H](NC(=O)CNC(=O)[C@H](CC(C)C)NC(=O)[C@@H](NC(=O)[C@H](CC(C)C)NC(=O)[C@H](CCC(N)=O)NC(=O)[C@@H](N)CCCNC(N)N)C(C)C)C(=O)O` (HELM PEPTIDE1{[NC(N)NCCC[C@H](N)C(=O)[*:2]].Q.L.V.L.G.L}$$$$V2.0), the Kd (protein: DNA polymerase III, PDB entry 1ok7) is 1.2 µM (active).

In the case of `CSCC[C@H](NC(=O)[C@H](CC(C)C)NC(=O)[C@H](C)NC(=O)[C@@H](NC(=O)[C@H](CC(N)=O)NC(=O)[C@H](CO)NC(=O)CNC(=O)[C@H](CCCNC(N)N)NC(=O)[C@H](CCCNC(N)N)NC(=O)[C@H](CCC(=O)O)NC(=O)[C@H](CCC(N)=O)NC(=O)[C@H](CC(C)C)NC(=O)[C@@H](N)CCCNC(N)N)C(C)C)C(=O)N[C@@H](CC(C)C)C(=O)N[C@@H](CC(=O)O)C(=O)N[C@@H](CS)C(=O)O` (H-[Orn(CH(NH2)2)]LQE[Orn(CH(NH2)2)][Orn(CH(NH2)2)]GSNVALMLDC-OH), the Kd (protein: Mitogen-activated protein kinase 1, PDB entry 2gph) was 5 µM (active).

Regarding `CC[C@H](C)[C@H](NC(=O)[C@H](CC(=O)O)NC(=O)[C@H](CCC(=O)O)NC(=O)[C@H](CC(C)C)NC(=O)CNC(=O)[C@H](C)NC(=O)[C@H](C)N)C(=O)N[C@H](C(=O)N[C@@H](CCCNC(N)N)C(=O)N[C@@H](CCCCN)C(=O)N[C@@H](C)C(=O)N[C@@H](CC(C)C)C(=O)N[C@@H](CCSC)C(=O)NCC(=O)N[C@H](C=O)CO)[C@@H](C)CC` (H-AAGLEDII[Orn(CH(NH2)2)]KALMGS-aldehyde), for the setting “protein: Glucocorticoid receptor, PDB entry 3h52”, the Kd was 14 µM (active).

`CC[C@H](C)[C@H](NC(=O)[C@H](CCSC)NC(=O)CNC(=O)[C@H](CCCNC(N)N)NC(=O)[C@@H](N)CCC(N)=O)C(=O)O` (H-Q[Orn(CH(NH2)2)]GMI-OH): the Kd (protein: Response regulator aspartate phosphatase F, PDB entry 4i9c) was 3.1 µM (active).

For the compound `CC[C@H](C)[C@H](NC(=O)[C@@H](N)CCCNC(N)N)C(=O)N[C@@H](CO)C(=O)N[C@@H](C)C(=O)N[C@@H](CC(=O)O)C(=O)N[C@@H](C)C(=O)N[C@@H](CCSC)C(=O)N[C@@H](CCSC)C(=O)N[C@@H](CCC(N)=O)C(=O)N[C@@H](C)C(=O)N[C@@H](CC(C)C)C(=O)N[C@@H](CC(C)C)C(=O)NCC(=O)N[C@@H](C)C(=O)N[C@@H](CCCNC(N)N)C(=O)N[C@@H](C)C(=O)N[C@@H](CCCCN)C(=O)O` (H-[Orn(CH(NH2)2)]ISADAMMQALLGA[Orn(CH(NH2)2)]AK-OH), the Kd is 2000 µM (active) (protein: Regulatory Domain of Human Cardiac Troponin C and Ca2+, PDB entry 2krd); 154 µM (active) (protein: human Cardiac Troponin-C(cNTnCCa2+), PDB entry 1mxl).

For `CC[C@H](C)[C@H](NC(=O)[C@H](C)NC(=O)[C@H](CC(C)C)NC(=O)[C@H](CCC(N)=O)NC(=O)[C@H](CCCNC(N)N)NC(=O)CNC(=O)[C@@H](NC(=O)[C@H](CCC(N)=O)NC(=O)CN)C(C)C)C(=O)N[C@H](C(=O)NCC(=O)N[C@@H](CC(=O)O)C(=O)N[C@@H](CC(=O)O)C(=O)N[C@H](C(=O)N[C@@H](CC(N)=O)C(=O)N[C@@H](CCCNC(N)N)C(=O)O)[C@@H](C)CC)[C@@H](C)CC`, for the setting “protein: BCL-XL, PDB entry 1bxl”, the Kd was 0.34 µM (active).

As to `CC[C@H](C)[C@H](NC(=O)[C@H](CCC(=O)O)NC(=O)[C@H](CCC(=O)O)NC(=O)[C@@H](N)CC(=O)O)C(=O)N[C@@H](CCC(=O)O)C(=O)N[C@@H](CCCNC(N)N)C(=O)N[C@@H](CCC(N)=O)C(=O)N[C@@H](CC(C)C)C(=O)N[C@@H](CCCCN)C(=O)N[C@@H](C)C(=O)N[C@@H](CC(C)C)C(=O)NCC(=O)N[C@H](C(=O)N[C@@H](CC(=O)O)C(=O)O)C(C)C` (H-DEEIE[Orn(CH(NH2)2)]QLKALGVD-OH), where the note is “protein: Vacuolar protein sorting-associating protein 4B, PDB entry 2jqk”, the Kd is 402 µM (active).

On to `CSCC[C@H](NC(=O)CNC(=O)[C@H](C)NC(=O)[C@@H](N)CCC(=O)O)C(=O)N[C@H](C(=O)N[C@@H](CC(C)C)C(=O)NCC(=O)N[C@@H](C)C(=O)N[C@@H](CCCNC(N)N)C(=O)N[C@@H](CCCCN)C(=O)N[C@@H](CC(C)C)C(=O)N[C@@H](CCCCN)C(=O)N[C@@H](CCCCN)C(=O)N[C@@H](CC(C)C)C(=O)NCC(=O)O)[C@@H](C)O` (H-EAGMTLGA[Orn(CH(NH2)2)]KLKKLG-OH), for which the Kd (protein: Importin subunit alpha-2, PDB entry 3btr) is 5 µM (active).

`COc1ccc2c(c1OC)CN(C)c1c-2ccc2cc3c(cc12)OCO3`: the Kd (protein: Chitinase A, PDB entry 3arw) was 0.7 µM (active).
